Data on 108 compounds can be found in ChEMBL document CHEMBL4513216, “Probing the Open Global Health Chemical Diversity Library for Multistage-Active Starting Points for Next-Generation Antimalarials” (ACS Infect Dis, 2020).

The campaign covered roughly 69,000 compounds. About 8,600 (12%) showed an effect of 50% or more. The full list was thinned out, with strong results kept by preference.

The assay concerns Plasmodium berghei. In words: Screen against P. berghei liver stage (PbLuc), transformed with Luciferase, at 10uM. It is filed as functional, HepG2. The following applies: tested at 10 uM.
For the compound `Cc1n[nH]c(NC(=O)c2ccc(COCC(F)(F)F)cc2)c1C`, the INHIBITION worked out at 52.5%.
Regarding `COCCN1CCC2(CC1)CN(CCn1cccn1)C(=O)CO2`, the INHIBITION was 23.3%.
In the case of `CCc1nccn1C1CCCN(C(=O)c2cncnc2C)C1` (stereo not drawn), the INHIBITION is given as 21.6%.
Consider `CC(C)CCN1CCN(C(=O)c2cnccn2)CC1`, for which the INHIBITION was determined as 25%.
With `CCN(CC)c1ccc(NS(=O)(=O)c2cnn(C)c2)cn1`, the INHIBITION is given as 0.139%.
With `Cn1cc(C(=O)NC[C@@H]2OC[C@H]3CN(Cc4ccco4)CC[C@H]32)cn1`, the INHIBITION is listed as -1.53%.
In the case of `Cc1ccc(C(=O)N2CCC3(CCN(Cc4ccccn4)C3=O)C2)cn1` (stereo not drawn), the INHIBITION is given as 22.5%.
Regarding `COCCCNC(=O)CN(C)Cc1ccc(F)cc1Cl`, the INHIBITION was found to be -102%.
Turning to `CNS(=O)(=O)c1cnccc1N1CCN(C(C)C)CC1`, the INHIBITION was found to be -5.26%.
To `CCc1nc(CN2CCN(CC(O)c3ccccc3)CC2)no1` (stereo not drawn) belongs 42%; to `CCC(=O)N1CCCCC1c1nc(O)c2c(n1)CN(S(C)(=O)=O)CC2` (stereo not drawn), 10.9%.
Consider `O=C(c1ccco1)N1CCCC2(CCN(c3nncs3)C2)C1` (stereo not drawn), for which the INHIBITION is recorded as 56.6%.
As for `COc1ccccc1Cc1cc(O)nc(NC(C)CN(C)C)n1` (stereo not drawn), the figure is 9.63%.
`CCc1nc(N2CCC3(CCC(=O)N(CCCO)C3)CC2)no1`: the INHIBITION came to 35.6%.
For the compound `COc1ccc(NC(=O)NCc2cccc(N(C)C)n2)c(Cl)c1`, the INHIBITION is recorded as 7.49%.
In the case of `COCCN1C(=O)CC[C@@H]2[C@H]1CCN2C(=O)C1CCOCC1`, the INHIBITION is 52.3%.
Regarding `CCOCC1CN(C(=O)Cc2ccccn2)Cc2cn(CC)nc21` (stereo not drawn), the INHIBITION is listed as 31.4%.
As for `O=C(O)c1ccccc1-n1cnc(CN2CCc3ccccc3C2)c1`, the figure is 12.8%.
In the case of `CC(=O)Nc1nc(C2CCCN(C(=O)CN(C)C)C2)cs1` (stereo not drawn), the INHIBITION amounted to 8.72%.
On to `COc1ccc2oc(C(C)NC(=O)NCC(C)(C)C(N)=O)c(C)c2c1` (stereo not drawn), for which the INHIBITION came out at 42.3%.
To `CCNc1ncc(C(=O)NC2CCOCC2)cn1` belongs 1.94%.
Regarding `O=C(NCCN1CCOCC1)c1nc2ccccc2c(=O)[nH]1`, the INHIBITION turned out to be 45.7%.
As to `COc1ccc(C(=O)NCc2ccon2)cc1F`, the INHIBITION is 11.6%.
To `CC(C)C(C)N(Cc1ccccn1)Cc1ccco1` (stereo not drawn) belongs 16.3%; to `Cc1cccn2c(=O)cc(CN3CCCC3Cn3cccn3)nc12` (stereo not drawn), 65.2%; to `O=C(Cc1cccnc1)N1CCCC2(CCN(CC3CCOCC3)C2)C1` (stereo not drawn), 18.5%.
In the case of `CO[C@H]1CC[C@H]2[C@H]1OCCN2C(=O)c1nn(C)c2ccccc12`, the INHIBITION is on record as 47.4%.
To `Cc1ccc(C)c(CN(C)Cc2nnc3ccccn23)c1` belongs 9.45%; to `CCCN(Cc1ccccc1)Cn1nc(C)c2c(C)onc2c1=O`, 49.9%; to `c1coc(-c2nc(CNCCn3cccn3)cs2)c1`, 21.5%.
In the case of `COC(=O)C(c1cc(F)ccc1F)N(C)C(=O)c1cnccn1` (stereo not drawn), the INHIBITION was determined as 48.4%.
Consider `O=C(NCCN1CCOCC1)c1ccc(-c2ccc(F)cc2)nc1O`, for which the INHIBITION was determined as 61.2%.
Turning to `CN(Cc1c(F)cccc1Cl)C(=O)CN(C)C1CCc2ccccc21` (stereo not drawn), the INHIBITION amounted to 85.1%.
On to `COCC1CN(Cc2ccc(F)cc2)Cc2nn(C)cc21` (stereo not drawn), for which the INHIBITION is recorded as 8.93%.
For the compound `CCNc1cc2c(nn1)CCN(C(=O)c1ccoc1)C2`, the INHIBITION turned out to be 39.2%.
For `Cc1nc(C)c(C(=O)N2C[C@@H](C(=O)O)[C@H](C3CC3)C2)s1`, the INHIBITION is recorded as 76.9%.
For `CCOCCN1CCN(Cc2nnc(C3CC3)o2)CC1CC` (stereo not drawn), the INHIBITION is listed as 0%.
As for `CNc1nc2cn(Cc3ccc(Cl)cc3)c(=O)c-2c[nH]1`, the INHIBITION was -14.7%.
Consider `c1ccc(-c2cc(CNCCN3CCCC3)c3nnnn3c2)cc1`, for which the INHIBITION was -5.71%.
To `COCCCn1ccnc1-c1cnc(OC)nc1` belongs 10.1%.
In the case of `COc1cccc(CNCc2c(C)nc3sc(C)cn23)c1OC`, the INHIBITION stood at 66.4%.
For `CCCc1nnc(NC(C)c2ccc3c(c2)OCCO3)o1` (stereo not drawn), the INHIBITION was 53.9%.
On to `CCNC(=O)[C@@H]1C[C@H](N)CN1C1CCN(c2ccccc2OC)CC1`, for which the INHIBITION was 55.4%.
Turning to `CC(C)C1CCC(N2CCN(CCS(C)(=O)=O)CC2)CC1` (stereo not drawn), the INHIBITION is given as 32.9%.
Regarding `CNS(=O)(=O)c1ccc(F)c(C(=O)NCc2ccnc(OC)c2)c1`, the INHIBITION is reported as 31.2%.
As to `O=C(c1ccccn1)N1CCN(c2ccc(-c3cccnc3)nn2)CC1`, the INHIBITION was determined as 21.6%.
As for `COCCN1C[C@@H](C)[C@@]2(COCCN(C(=O)c3ccncc3)C2)C1`, the figure is -8.85%.
Consider `CCN(CC)C(=O)CS(=O)(=O)c1cc(OC)c(OC)cc1C`, for which the INHIBITION was -48.3%.
`Cc1nc(C(C)C)sc1C(C)N(C)C(=O)c1ccc(=O)n(C)n1` (stereo not drawn): the INHIBITION is -19.7%.
As to `Cc1noc([C@H]2C[C@@H]3CCN(C(=O)C4CCOCC4)C[C@H]3O2)n1`, the INHIBITION worked out at 41.5%.
Turning to `Cc1nc(N2CCOCC2)nc2c1CCN(Cc1ccsc1)CC2`, the INHIBITION amounted to 60.5%.
As for `Cc1oc(-c2cccc(F)c2F)nc1CN(C)CCC(C)(C)O`, the figure is 16%.
As for `CN1CC(c2ccccc2)CC12CCN(C(=O)c1ccc(Cl)cn1)CC2` (stereo not drawn), the figure is 28.5%; as for `O=C(Cc1ccon1)N1CCc2cc(Br)sc2C1`, -28.9%; as for `CNc1nc(CNC(=O)Nc2ccc(SC)c(F)c2)cs1`, -4.35%.
Turning to `COCCN(C)C[C@@H]1CN(C(=O)c2cccc(Cl)c2)C[C@@H]1CO`, the INHIBITION was determined as 10.7%.
Consider `CN(Cc1nccs1)c1nc(-c2ccccn2)nc2c1CCNCC2`, for which the INHIBITION is listed as 13.7%.
On to `O=C(NC1CC1)N1C[C@H]2CN(Cc3cccc(F)c3)C(=O)[C@H]2C1`, for which the INHIBITION amounted to 60.2%.
For `Cc1noc(-c2ccnc(Oc3ccccc3CN3CCCCC3)c2)n1`, the INHIBITION is listed as 56.3%.
On to `CNc1nc(C)cc(NC2CCCN(C3Cc4ccccc4C3)C2)n1` (stereo not drawn), for which the INHIBITION came out at 83.9%.
With `c1ccc(C(Cn2cccn2)Nc2cnccn2)cc1` (stereo not drawn), the INHIBITION is listed as 31.2%.
For the compound `Cn1ccnc1CN1CC[C@@H](NS(C)(=O)=O)[C@@H]1Cc1cccnc1`, the INHIBITION was determined as 13.6%.
As for `Cn1cc(-c2cnc(N3CCCC3)nc2)cc1C(=O)O`, the figure is -50.8%; as for `O=C(c1cc[nH]n1)N1CCN(C(c2ccccc2)C(F)(F)F)CC1` (stereo not drawn), 17.1%.
To `CCN(CC)CCCNc1nc(C)nc2c1CCN(C)C2` belongs 5.185%; to `O=C(Cn1cccc(S(=O)(=O)N2CCCC2)c1=O)c1ccccc1Cl`, 16.6%; to `O=C(c1cscn1)N1CCC2(CN(Cc3ccncc3)C2)C1`, 24.9%.
For the compound `Cc1cccc(N2CCCC3(C2)CN(c2nncs2)CCO3)c1` (stereo not drawn), the INHIBITION is on record as 38.5%.
Take `COc1cc(C(C)NCc2ncccc2C)ccc1SC(F)F` (stereo not drawn): the INHIBITION was determined as 66.2%.
In the case of `Cc1ccc(C(=O)N2CCc3c(CNS(C)(=O)=O)cncc3C2)o1`, the INHIBITION is -3.83%.
With `O=C(CN1C=Nc2ccccc2S1(=O)=O)NCCCc1ccccc1`, the INHIBITION was 55.2%.
For `CN(C)C(C(=O)N1CCSCC1)c1ccccc1F` (stereo not drawn), the INHIBITION is 32.8%.
To `CCN(CC)c1nc(O)cc(C(C)n2ncc3ccccc3c2=O)n1` (stereo not drawn) belongs 0.45%; to `CN(C)CC(=O)N1CCC2(CC1)COCCN(Cc1ccncc1)C2`, 61.4%; to `Cc1ccc(NC(=O)N2CCCC(N(C)C)C2)c(Br)c1` (stereo not drawn), 15.1%.
To `Cc1ccc(CN2CCc3ncc(CNC(=O)C4CCC4)n3CC2)o1` belongs 45.1%; to `CN1CCC(N(C)CCC(=O)N2CCC(Oc3ccc(Cl)cc3)CC2)C1` (stereo not drawn), 67.4%.
In the case of `O=C(CCNc1ncccn1)N1CCCN(c2nccs2)CC1`, the INHIBITION is 33.7%.
Regarding `O=c1[nH]c(N2CCN(C3CC3)CC2)nc2c1cnn2-c1ccccc1`, the INHIBITION is listed as 24.7%.
With `CCCS(=O)(=O)NCC(C)c1ccc(F)c(F)c1` (stereo not drawn), the INHIBITION is 10%.
For the compound `O=C1NCCCc2[nH]c(Cc3cccc(Cl)c3)nc21`, the INHIBITION is listed as 32%.
As for `Cc1cc(-c2cnc(N3CCN(C)CC3)nc2-c2ccc(C)s2)on1`, the INHIBITION turned out to be 69.4%.
With `O=C(COc1cccc2c1CCC2=O)NCCSc1ccccc1`, the INHIBITION worked out at -66.3%.
Regarding `CCS(=O)(=O)N1CCCC(Cc2cnccn2)C1` (stereo not drawn), the INHIBITION is on record as 56%.
With `CCC1CN(C(=O)c2cccc(OCc3cscn3)c2)CCO1` (stereo not drawn), the INHIBITION is 32.025%.
To `CC(=O)c1sc(Nc2ccc(Cl)cn2)nc1C` belongs -9.27%; to `CCCc1n[nH]c(C2CN(C(=O)CCCn3cccn3)CCO2)n1` (stereo not drawn), 1.81%.
As for `CCc1nc(CN(C)C(=O)c2ccc(OCCCOC)nc2)cs1`, the INHIBITION is 82.5%.
To `CCc1cc(=O)n(CC(=O)N2CCCCC2)c(-c2cccc(F)c2)n1` belongs 44.1%.
In the case of `Cc1ccccc1Cc1nc(CSc2nnc(N)n2C)no1`, the INHIBITION was found to be 10.7%.
For the compound `Cc1ncsc1CN1Cc2cnn(C)c2C(COCC2CC2)C1` (stereo not drawn), the INHIBITION is reported as -0.813%.
For `CCc1ccc(CN2CCN(c3ccc(C#N)cc3)C(=O)C2)nc1`, the INHIBITION is recorded as 62.4%.
As for `Cc1ccc(-n2c(O)cc(C)c(C#N)c2=O)c(C)c1`, the figure is -8.66%; as for `CC(C)c1cc(NCC2(CO)CCC2)ncn1`, 66.7%; as for `Cc1ccccc1C(C(=O)NCc1nc(-c2ncccn2)no1)N(C)C` (stereo not drawn), -24.9%.
Regarding `NCCNS(=O)(=O)Cc1ccc(Br)cc1`, the INHIBITION came out at 16.9%.
With `Cc1nn(C)c(N(C)C)c1CNCc1cccc(Cn2cncn2)c1`, the INHIBITION is on record as -17.6%.
As for `Cc1ccc(CN2C[C@@H]3[C@@H](C(=O)NCC(C)C)CCS(=O)(=O)[C@@H]3C2)cc1`, the figure is -36.9%; as for `CS(=O)(=O)c1ccc(NC(=O)CSc2ccc3c(c2)CCC3)cn1`, 53.4%.
Turning to `COc1ccc(CNc2n[nH]c(C)n2)cc1`, the INHIBITION is listed as 4.03%.
To `CCNC(=O)C1CCN(c2cc(-c3ccccc3)nc3ccnn23)C1` (stereo not drawn) belongs 33%; to `CCC(=O)N1CCCC1c1n[nH]cc1-c1ccccc1F` (stereo not drawn), -6.73%; to `CCn1cc(NC(=O)CN2CCC(Oc3ccccc3C)CC2)c(C)n1`, -0.275%.
As for `CC(C)N1CCC(Cc2cc(-c3ccccc3C(=O)O)ncn2)CC1`, the figure is 18.8%.
Consider `Cc1cc(CN2C[C@@H]3CCCO[C@@H]3[C@H](N(C)C(C)C)C2)no1`, for which the INHIBITION worked out at 71.6%.
In the case of `CN(C)C(=O)CN1CCC2(CCN(S(=O)(=O)C3CC3)CC2)C1=O`, the INHIBITION was found to be 32.1%.
To `CC(C)NC(=O)N1CCN(C(=O)NC(C)C)CC2(CNC(=O)C2)C1` belongs -2.17%.
Turning to `CCCN1CCN(C(=O)c2cc[nH]n2)[C@H]2CS(=O)(=O)C[C@H]21`, the INHIBITION is listed as 53.9%.
